# Data from PubChem BioAssay AID1443 (Sanford-Burnham Center for Chemical Genomics, 2008).
# The whole screen tested about 220,000 compounds, of which about 880 (0.4%) were called active.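 How the source made its calls: active means cell killing above 50% in the first pass at 4 µM, then a duplicate retest at 5 µM averaging 50% or more; inactive means the rest.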 The full list was thinned out, with actives kept by preference.
# Test: compounds killing PPC-1 cancer cells with TRAIL present, primary screen, TRAIL potentiator project, ATPLite luminescence, uHTS (AID 1443);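 further: plate controls were cells with TRAIL plus DMSO for no effect and medium-only wells lacking cells for full effect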
# Settings: PPC-1 cells + TRAIL, ATPLite viability luminescence, hits give high values; at 4 µM unless noted
row,Compound,cell killing (% activity)
1,COc1ccc(C2=NOC3(CC(=O)N(c4ccc(C)cc4)C3=O)C2)cc1 (stereo unspecified),12.3% (inactive)
2,COc1cc2c(cc1OC)C(=O)NCC(C)(C)O2,20.2% (inactive)
3,N#CCc1ccc(OC(=O)c2cccnc2)cc1,0.5% (inactive)
4,Cc1nc2cc(NC(=O)Nc3cccc(F)c3)ccc2n1C,54.1% [at 5 µM] (active)
5,Cc1ccc(C(=O)NNC2=Nc3cc([N+](=O)[O-])ccc3OC2)cc1,-2.5% (inactive)
6,Cc1ccc(NC(=O)CCC(=O)N/N=C/c2ccco2)c(C)c1,5.1% (inactive)
7,COCCNC(=O)/C(C#N)=C/c1cccc(OCc2ccccc2)c1,6.3% (inactive)
8,Cc1ccc2nsnc2c1S(=O)(=O)N1CCCC1C(=O)O (stereo unspecified),13.9% (inactive)
9,CCOC(=O)N1CCN(CC(=O)Nc2cc(C)nn2-c2nc3ccccc3s2)CC1,-8.9% (inactive)
10,COc1cc(OC)c2ccc(=O)oc2c1C(CCN1CCN(c2ccccc2)CC1)c1ccc2c(c1)OCO2 (stereo unspecified),-2.2% (inactive)
11,CCOC(=O)c1sc2nc(C)nc(Nc3ccc(OC)c(OC)c3)c2c1C,-11.6% (inactive)
12,Cc1ccnc(NC(=O)c2ccoc2C)c1,0% (inactive)
13,COCc1nnc(NC(=O)c2ccc3c(c2)OCO3)s1,21.9% (inactive)
14,COCCn1c(C)cc(C2=NNC(=Nc3ccc(F)cc3)SC2)c1C,12.3% (inactive)
15,O=C(CSc1nnc(-c2ccc([N+](=O)[O-])cc2)o1)Nc1ccccn1,51% [at 5 µM] (active)
16,Cc1ccccc1NC(=S)N(CCCN1CCOCC1)Cc1cccs1,8.5% (inactive)
17,COc1cccc(NC(=O)CC(c2ccc(OC(C)C)cc2)c2ccccc2OC)c1 (stereo unspecified),22.6% (inactive)
18,Cn1c(CC2Sc3ccccc3NC2=O)nnc1SCC(=O)c1ccc(Cl)cc1 (stereo unspecified),5.2% (inactive)
19,Cc1ccc(/C=N/NC(=O)CSc2ccccn2)o1,28% (inactive)
20,CCOC(=O)c1sc(NC(=O)CSc2nc3c(c(=O)n2-c2ccccc2)SCC3)c(C(=O)OCC)c1C,5.5% (inactive)
21,O=C(Nc1nc2ccccc2s1)c1ccc2c(c1)OCO2,61.1% (active)

row,Compound,cell killing (% activity)
1,CCc1ccccc1NC(=O)CSc1nnc(-c2ccncc2)o1,-4.8% (inactive)
2,O=C(NCc1ccccn1)c1cc(-c2ccccc2Cl)on1,24.5% (inactive)
3,Cn1c(-c2ccco2)nc2cc3ccccc3cc21,89.2% [at 5 µM] (active)
4,O=C(CCS(=O)(=O)c1ccccc1Cl)Nc1ccc(S(=O)(=O)Nc2ncccn2)cc1,1.8% (inactive)
5,Cc1noc(C)c1S(=O)(=O)N(C)Cc1ccccc1,17.3% (inactive)
6,CCNC(=O)COC(=O)/C=C/c1c(C)nn(Cc2cccc(OC)c2)c1Cl,-7.2% (inactive)
7,CCOC(=O)C1=C(c2ccc(OC)cc2)C(=O)c2ccccc2C1=O,23.5% (inactive)
8,CC(C)c1ccc(NC(=S)NNc2ccc(Cl)c(C(=O)O)c2)cc1,-1.7% (inactive)
9,CC(C(=O)Nc1ccc(F)c(F)c1F)N1CCCCCC1 (stereo unspecified),30.5% (inactive)
10,O=S(=O)(Nc1ccc(OC(F)(F)F)cc1)c1cccc2nonc12,7.3% (inactive)
11,Cc1cccc(NC(=O)C2CC(=O)OC23CCCC3)c1 (stereo unspecified),-2.2% (inactive)
12,O=C(c1ccc(F)cc1)n1c(=S)nc2ccccn21,81.3% [at 5 µM] (active)
13,COc1ccc(C(=O)Nc2ccccc2C(=O)N/N=C/c2ccccc2OC)cc1,28.7% (inactive)
14,Cn1c(=NC(=O)c2cnccn2)sc2ccccc21,53.2% [at 5 µM] (active)
15,Cc1ccc(NS(=O)(=O)c2ccc(N/N=C/c3ccccc3OCC(=O)O)c([N+](=O)[O-])c2)c(C)c1,-2.4% (inactive)
16,CCN1CCC2(CC1)N=C(c1ccc(F)cc1)C(=S)N2C(=O)c1ccc(C)cc1,5.2% (inactive)
17,COc1ccc(-c2ccnc(SCC(=O)N3CCOCC3)n2)cc1,20.6% (inactive)
18,CN1CCN(CC#CCC2(O)c3ccccc3-c3ccccc32)CC1,1.7% (inactive)
19,Cn1nccc1NC(=O)CC(CC(=O)O)c1ccccc1 (stereo unspecified),5.7% (inactive)
20,Cc1cccc(C2c3[nH]c4ccccc4c3CCN2C(=O)c2cc(-c3cccn3C)n[nH]2)n1 (stereo unspecified),-11.4% (inactive)
21,CCOc1cccc(/C=C/c2ccc3ccccc3n2)c1OC(C)=O,49.3% (inactive)

row,Compound,cell killing (% activity)
1,N=c1n(CCc2ccccc2)c2ccccc2n1Cc1ccccc1F,53.1% (active)
2,CC(C)(O)C#Cc1ncc(C(F)(F)F)cc1Cl,3.1% (inactive)
3,O=C(CSc1nnc(C2CC2)n1Cc1ccccc1)Nc1cccnc1Cl,9.8% (inactive)
4,Nc1ccccc1SC(C[N+](=O)[O-])c1ccccc1 (stereo unspecified),6.4% (inactive)
5,COc1cc(C2C(N3C(=O)c4ccccc4C3=O)C(=O)N2c2ccc(C)c(C)c2)cc(OC)c1OC (stereo unspecified),0.4% (inactive)
6,COc1cc(/C=N/NC(=O)c2ccccc2)ccc1OS(=O)(=O)c1ccccc1,21.5% (inactive)
7,CCCc1cc(=O)[nH]c(SCC(=O)N2CCN(S(=O)(=O)c3ccc(C)cc3C)CC2)n1,-8.7% (inactive)
8,CC(c1ccccn1)N(CCN(C)C)C(=S)Nc1ccccc1F (stereo unspecified),20.3% (inactive)
9,COc1ccccc1N1CCN(C(=O)c2ccc(Cl)c(S(=O)(=O)N3CCCC3)c2)CC1,0.9% (inactive)
10,Cc1nc(-c2ccc(Cl)cc2)sc1C(=O)CBr,11.1% (inactive)
11,O=C(O)/C=C/c1cn(-c2ccccc2)nc1-c1cccs1,15.1% (inactive)
12,COC(=O)c1sc(NC(=S)NC(=O)c2ccc(C)cc2)nc1C,27.1% (inactive)
13,C=CCN(C(=O)Nc1ccc2c(c1)nc(C)n2C)c1ccccc1,14.1% (inactive)
14,CC(=O)c1sc(NC(=O)c2ccc(C)cc2)nc1C,56.3% [at 5 µM] (active)
15,COc1cccc(/C=N/Nc2cc(C)nc(-c3ccccc3O)n2)c1O,21.2% (inactive)
16,CCn1cc(CN2CCCC(CNS(=O)(=O)Cc3ccccc3)C2)cn1 (stereo unspecified),14.8% (inactive)
17,O=c1c2ccccc2cnn1Cc1n[nH]c(=S)n1-c1ccccc1F,17.1% (inactive)
18,Cn1c(=NC(=O)CSCC(=O)N2CCOCC2)sc2ccccc21,11.5% (inactive)
19,Cc1ccsc1/C=N/Nc1ccc(Cl)nn1,-6.9% (inactive)
